Measurements: PMC5540273 (PLoS ONE, 2017)

What follows are compounds tested on T1, JNK3. Details: concentration: 1 μM, replicates: in singlicate; n = 1.
T1 construct: gene MAPK10
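Note: KINOMEscan kinase panel screen.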

| SMILES | %Inh |
| --- | --- |
| Cc1c(Cn2c3ccccc3n3c(=O)cc(N4CCOCC4)nc23)cccc1C(F)(F)F [GSK2306394] | 4% |
| Fc1ccc(-c2nc[nH]c2-c2ccncc2)cc1 [SB-217360] | 98.6% |
| COc1cccc(CNC(=O)NC2CCN(c3ccnc(Nc4ccc(F)cc4)n3)C2)c1 (stereo not drawn) [GSK1379723] | 11% |
| Cc1ccccc1-c1cc(-c2c[nH]nc2-c2ccccn2)ccn1 [GW680061] | 32% |
| COC(=O)C(NC(=O)NC1CCN(c2ccnc(Nc3ccc(F)cc3)n2)C1)c1ccccc1 (stereo not drawn) [GSK1379712] | 0% |
| O=C1NC(=O)C(c2ccc(Cl)cc2)=C1Nc1ccc(O)cc1 [SB-340867] | 0% |
| COC(=O)c1cccc(NC(=O)NC2CCN(c3ccnc(Nc4ccc(F)cc4)n3)C2)c1 (stereo not drawn) [GSK1379725] | 17% |
| COc1ccc2cc(-c3nc(-c4ccccc4C(C)C)[nH]c3-c3ccncc3)ccc2c1 [SB-660566] | 44% |
| CC(=O)c1c(C)c2cnc(Nc3ccc(N4CCNCC4)cn3)nc2n(C2CCCC2)c1=O | 0% |
| CCc1ccc(-c2ccc3c(c2)-c2n[nH]cc2S(=O)(=O)N3C)cc1 | 0% |
| CC(=O)c1c(C)c2cnc(Nc3ccn(C)n3)nc2n(C2CCCC2)c1=O | 0% |
| CC(C)c1cc(-c2ccc3c(N)n[nH]c3c2)nc(N)n1 [GSK2250882] | 8% |
| COc1ccc(Nc2nccc(N3CCC(NC(=O)C(C)c4ccc(Cl)cc4)CC3)n2)cc1 (stereo not drawn) [GSK1379812] | 10% |
| Cc1ccc(NC(=O)c2ccc(Cl)cc2)cc1-c1ccc(C(=O)Nc2ccncc2)cc1 [GSK1398467] | 0% |
| Cl.Cl.Cl.N#Cc1ccc(CCNc2nccc(-c3cccc(CN4CCNCC4)c3)n2)cc1 [GSK2137462] | 22% |
| CCCCc1nn2ncccc2c1-c1ccnc(NC2CC2)n1 [GW684374] | 82% |
| COc1cccc(NC(=O)Nc2ccc(C)c(-c3ccc(C(=O)Nc4ccncc4)cc3)c2)c1 [GSK1398474] | 26% |
| Cc1ccc(-c2nc(Nc3ccncc3)c3ccccc3n2)s1 [GSK189015] | 14% |

| SMILES | %Inh |
| --- | --- |
| CS(=O)(=O)CCNCc1nc(-c2ccc3ncnc(Nc4ccc(OCc5ccccc5)c(Cl)c4)c3c2)cs1.Cl [GW582764] | 0% |
| COC(=O)c1cccc(NC(=O)NC2CCN(c3ccnc(Nc4ccc(OC)cc4)n3)C2)c1 (stereo not drawn) [GSK1379746] | 0% |
| CC[C@@H]1CO[C@H](C(=O)Nc2ccccc2)CN1c1cc(-c2ccc3c(N)n[nH]c3c2)nc(NC)n1 [GSK2376236] | 0% |
| CS(=O)(=O)Cc1ccc(Nc2nccc(-c3c(-c4cccc(NC(=O)C5CCCCC5)c4)nn4ncccc34)n2)cc1 [GSK350559] | 36% |
| CSc1ccc(-c2nc3n(c2-c2ccncc2)CCC3)cc1 [SKF-105561] | 59% |
| Cc1cnc(N)c(/C=C/c2cncc(C(=O)NCCc3ccc(Cl)cc3Cl)c2)c1.Cl [GSK190937] | 4% |
| CNC(=O)c1ccc(C)c(-n2c(C)cc(OCc3ccc(F)cc3F)c(Br)c2=O)c1 | 100% |
| CCn1c(-c2c(N)noc2C)nc2cnccc21 [SB-737856] | 9% |
| O=c1cc(N2CCOCC2)nc2n(Cc3ccccc3F)ccn12 [GSK2297428] | 0% |
| Fc1ccc(-c2nc3n(c2-c2ccncc2)CCS3)cc1 [GI98581] | 98.7% |
| Fc1ccc(-c2nn3cccc(F)c3c2-c2ccncc2)cc1 [GW475620] | 97.4% |
| COc1ccc(CSc2nnc(-c3ccc4nccn4c3)o2)cc1C(F)(F)F | 0% |
| CC(C)c1ccc(O)cc1Nc1ccnc2ccc(C(F)(F)F)cc12 [GW482059] | 0% |
| Cc1ccc(NC(=O)Nc2ccccc2F)cc1-c1ccc(C(=O)Nc2ccncc2)cc1 [GSK1398477] | 0% |
| Cc1ccc(NC(=O)Nc2ccc(Cl)cc2)cc1-c1ccc(C(=O)Nc2ccncc2)cc1 [GSK1398472] | 1% |
| Cc1c(Cn2c(C)c(C)n3c(=O)cc(N4CCOCC4)nc23)cccc1C(F)(F)F [GSK2328680] | 0% |
| O=C(Nc1n[nH]c2nc(-c3cccs3)c(Br)cc12)C1CC1 [SB-735297] | 9% |
| Cc1cccc2c(-c3ccncn3)c(-c3ccc(F)cc3)nn12 [GW515532] | 74% |
